Reference: PubChem BioAssay
Calls of active or inactive are those of the source.

System: XIP peptide (Xip251-270) binding
Test: small-molecule binders of XIP peptide, primary screen, biochemical, small-molecule microarray, fluorescence 635/667 nm, 0.1 µg/mL protein (AID 1182)
Details: fluorescent protein binding, 635 nm, higher = more signal, called active from +8 up or from −8 down

Composite z-score, inactive:
COCCOC(=O)N1C(=O)[C@@]2(c3cc(C#CC4(O)CCCCCC4)ccc31)[C@H](C(=O)N1CCCCCCC1)[C@H]1C(=O)O[C@H](c3ccccc3)[C@H](c3ccccc3)N1[C@@H]2c1ccccc1OCCO -0.0713
CCOC(=O)[C@H]1C/C=C/C[C@H](C(=O)OCC)C(=O)O[C@H]2[C@@H](OC)O[C@H](CO)[C@@H](OC(=O)Nc3ccc4c(c3)OCO4)[C@@H]2OC1=O 1.28
C#CCN(C(/C=C/c1ccccc1)CO)C(C(=O)O)c1ccccc1 (stereo unspecified) 0.194
COCC(=C=CC[C@@H](O)c1ccc(CO)o1)CCO 0.848
O=C1O[C@H](c2ccccc2)[C@H](c2ccccc2)N2[C@H]1[C@@H](C(=O)O)[C@]1(C(=O)Nc3ccc(C#CC4(O)CCCCCC4)cc31)[C@H]2c1ccc(OCCO)cc1 1.31
C=CCOC(=O)[C@H]1[C@@H]2C(=O)O[C@@H](c3ccccc3)[C@@H](c3ccccc3)N2[C@@H](c2ccc(OCCOC(=O)[C@@H]3C[C@@H]4C(=O)NCC(=O)N4[C@@H]3c3ccc(O)cc3)cc2)[C@]12C(=O)Nc1ccccc12 0.941
COCCOC(=O)N1C(=O)[C@@]2(c3ccccc31)[C@H](c1ccc(O)cc1)N1[C@H](c3ccccc3)[C@H](c3ccccc3)OC(=O)[C@H]1[C@@H]2C(=O)N1CCc2cc(OC)c(OC)cc2C1 1.46
CCOC(=O)C1=C[C@@H](C(C)C)N(S(=O)(=O)c2ccc(C)cc2)[C@H]1c1ccc(C(C)C)cc1 0.306
C=C[C@H](C)[C@@H](O)c1ccc(O)c2ccccc12 -0.233
O=C1C[C@@](C(=O)NC2CC2)(c2ccc([N+](=O)[O-])cc2)[C@@H](c2ccc(CO)cc2)N1CC12CC3CC(CC(C3)C1)C2 -0.181
O=c1cccc(CCc2ccccc2)o1 0.223
C=CC[C@@]1(C(=O)O)N=C(c2ccc(OCCCO)cc2)O[C@@H]1c1ccccc1N=[N+]=[N-] 0.926
O=c1cccc(C=Cc2ccccc2)o1 -0.707
CC(=O)NCCCC[C@@H]1NC(=O)[C@H]2C[C@@H](C(=O)NCCCCCC[N+](C)(C)C)[C@@H](c3cccc(OCCO)c3)N2C1=O 1.87
CC1=C2[C@@H](CCc3ccccc3)OB(O)C[C@@H]2n2c(=O)n(-c3ccccc3)c(=O)n2C1 -0.105
[N-]=[N+]=Nc1ccccc1[C@H]1OC(c2ccc(OCCCO)cc2)=N[C@@]1(CCS(=O)(=O)c1ccccc1)C(=O)O 0.835
COC(=O)[C@@]1(Cc2ccc(OC)cc2)[C@H]2c3cc(C(=O)N4CCCC4)n(Cc4cc(F)cc5c4OCOC5)c3C[C@H]2CN1C(=O)c1ccccc1 0.365
COc1ccc(C#Cc2ccc3c(c2)[C@]2(C(=O)N3)[C@H](c3ccc(O)cc3)N3[C@H](c4ccccc4)[C@H](c4ccccc4)OC(=O)[C@H]3[C@@H]2C(=O)NC[C@H](O)c2ccccc2)cc1 0.265
CCCNC(=O)[C@@H]1c2ccccc2C(=O)N(Cc2ccccc2)[C@H]1c1ccc(CO)cc1 0.838
COC(=O)C[C@H]1O[C@]2(C(=O)N(Cc3ccccc3)c3ccc(NC(C)=O)cc32)[C@@H](C)[C@@H]1[Si](C)(C)c1ccc(OC)cc1 0.337
CC(C)NC(=O)[C@@H]1c2ccccc2C(=O)N(Cc2ccccc2Cl)[C@H]1c1ccc(CO)cc1 0.989
COc1ccc(C#Cc2ccc3c(c2)[C@]2(C(=O)N3)[C@H](c3ccc(O)cc3)N3[C@H](c4ccccc4)[C@H](c4ccccc4)OC(=O)[C@H]3[C@@H]2C(=O)N2CCCCCCC2)cc1 0.59
O=C1C2C=CC(C(O)c3ccc(F)cc3)N(Nc3ccccc3)C2C(=O)N1c1ccccc1 (stereo unspecified) 0.669
NC(=O)NCC#Cc1ccc2c(c1)[C@]1(C(=O)N2)[C@H](C(=O)NC[C@H](O)c2ccccc2)[C@H]2C(=O)O[C@H](c3ccccc3)[C@H](c3ccccc3)N2[C@@H]1c1ccc(O)cc1 5.26
COC(=O)C1=CC(CCCO)=CC(C2CC2)N(Cc2sc3ccccc3c2Cl)C=C1C(=O)OC (stereo unspecified) 0.827
O=C1O[C@H](c2ccccc2)[C@H](c2ccccc2)N2[C@H]1[C@@H](C(=O)N1CCN(c3ncccn3)CC1)[C@]1(C(=O)Nc3ccccc31)[C@H]2c1ccc(OCCO)cc1 -0.161
